# Reference: the antibiotic and cytotoxicity screens of Wong et al. (2023)
# The whole screen tested about 39,000 compounds, of which about 1,500 (3.8%) were called active. This is one part of a sample in which actives are shown more often than they occur.
# System: HSkMC (human skeletal muscle cells)
# Assay: cytotoxicity call (relative viability < 0.9)
# Settings: 10 µM
row,Structure (SMILES),cytotoxicity call
1,C[C@@H]1CN([C@@H](C)CO)C(=O)c2cc(NC(=O)Nc3ccc(F)cc3)ccc2O[C@H]1CN(C)Cc1ccc(-c2ccccc2)cc1,active
2,Cc1noc(C)c1S(=O)(=O)Nc1ccc2c(c1)C(=O)N([C@@H](C)CO)C[C@@H](C)[C@@H](CN(C)S(=O)(=O)c1cn(C)cn1)OCCCC[C@@H](C)O2,inactive
3,CO[C@@H]1CN(C)C(=O)c2cc(NC(=O)Nc3ccccc3F)ccc2OC[C@@H](C)N(CCC(F)(F)F)C[C@H]1C,inactive
4,COc1ccc(CN(C)C[C@@H]2OCCCC[C@H](C)Oc3ccc(NC(=O)Nc4cccc5ccccc45)cc3C(=O)N([C@@H](C)CO)C[C@H]2C)cc1,active
5,C[C@@H]1CCCCO[C@@H](CN(C)Cc2ccccc2)[C@H](C)CN([C@@H](C)CO)C(=O)c2cc(NC(=O)C3CCCCC3)ccc2O1,inactive
6,C[C@@H]1CN([C@@H](C)CO)C(=O)c2cc(NC(=O)Nc3ccc4c(c3)OCO4)ccc2O[C@H]1CN(C)C(=O)Nc1ccc(C(F)(F)F)cc1,inactive
7,C[C@H]1CN([C@@H](C)CO)C(=O)c2cc(NC(=O)Nc3ccc(C(F)(F)F)cc3)ccc2O[C@@H]1CN(C)S(=O)(=O)c1ccc(F)cc1,inactive
8,COc1ccc(S(=O)(=O)Nc2ccc3c(c2)C(=O)N([C@@H](C)CO)C[C@H](C)[C@H](CN(C)Cc2ccc(-c4ccccc4)cc2)O3)cc1,inactive
9,C[C@H]1CCCCO[C@@H](CN(C)S(=O)(=O)c2cn(C)cn2)[C@@H](C)CN([C@@H](C)CO)C(=O)c2cc(NC(=O)Nc3ccc(C(F)(F)F)cc3)ccc2O1,active
10,C[C@@H]1CN([C@H](C)CO)C(=O)c2cc(NC(=O)C3CCCCC3)ccc2O[C@@H](C)CCCCO[C@@H]1CN(C)C(=O)c1ccccc1,inactive
11,C[C@H]1CN([C@@H](C)CO)C(=O)c2cccc(NC(=O)Nc3ccc(C(F)(F)F)cc3)c2O[C@H]1CN(C)S(=O)(=O)c1ccc(Cl)cc1,active
12,C[C@@H]1CN([C@@H](C)CO)C(=O)c2cc(NS(=O)(=O)c3ccc(F)cc3)ccc2O[C@@H](C)CCCCO[C@@H]1CN(C)C(=O)Nc1ccccc1,inactive
13,COc1ccc(NC(=O)N(C)C[C@H]2Oc3ccc(NC(=O)Nc4ccc(C(F)(F)F)cc4)cc3CC(=O)N([C@H](C)CO)C[C@H]2C)cc1,inactive
14,Cc1ccccc1S(=O)(=O)N(C)C[C@@H]1Oc2ccc(NC(=O)Nc3cccc(C(F)(F)F)c3)cc2CC(=O)N([C@@H](C)CO)C[C@@H]1C,active
15,COCCNC(=O)C[C@@H]1CC[C@@H](NS(=O)(=O)c2ccc(C)cc2)[C@H](CO)O1,inactive
16,C[C@@H]1CN([C@H](C)CO)C(=O)c2cccc(NS(=O)(=O)c3ccc(F)cc3)c2O[C@@H]1CN(C)S(=O)(=O)c1ccc(F)cc1,inactive
17,C[C@H]1CN([C@@H](C)CO)C(=O)c2cc(NC(=O)Nc3ccccc3)ccc2O[C@H]1CN(C)Cc1ccc(-c2ccccc2)cc1,inactive
18,C[C@H](CO)N1C[C@H](C)[C@H](CN(C)CC2CCCCC2)Oc2ccc(NC(=O)Nc3ccc(C(F)(F)F)cc3)cc2CC1=O,active
19,O=C(Nc1ccc(-c2nc3cc(NC(=O)c4ccccc4[N+](=O)[O-])ccc3o2)cc1)c1ccccc1[N+](=O)[O-],inactive
20,C[C@@H]1CN([C@@H](C)CO)C(=O)c2cc(NC(=O)Nc3ccc4c(c3)OCO4)ccc2O[C@@H](C)CCCCO[C@@H]1CN(C)Cc1ccc(C(F)(F)F)cc1,inactive
